Assay [1] in a line: NCI Yeast Anticancer Drug Screen. Data for the rad50 strain (AID 155).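 Note: 0% = growth of vehicle-only cultures of the same strain.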 The conditions noted are these: S. cerevisiae rad50 strain growth inhibition, hits give high values. In a few lines:
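Readout: growth inhibition relative to vehicle-treated cultures. Compound exposure was carried out in a genetically defined yeast strain deficient in DNA damage repair.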

A short description of assay [2]: NCI Yeast Anticancer Drug Screen. Data for the mec2-1 strain (AID 157). The conditions noted are these: S. cerevisiae mec2-1 strain, hits give high values. In a few lines:
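Cells of the genetically defined mec2-1 yeast strain are incubated with test compound. Inhibition of growth is calculated against vehicle-treated controls.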

A short description of assay [3]: NCI Yeast Anticancer Drug Screen. Data for the sgs1 mgt1 strain (AID 161).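 Note: 0% = growth of cultures given vehicle only.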 To be noted: S. cerevisiae sgs1 mgt1 strain, hits give high values. The method in brief:
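Genetically altered yeast, compound exposure, growth inhibition relative to vehicle.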

Assay [4] can be described thus: NCI Yeast Anticancer Drug Screen. Data for the cln2 rad14 strain (AID 165).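 Note: 0% = growth equal to vehicle treated cultures.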 To be noted: S. cerevisiae cln2 rad14 strain, hits give high values. The method in brief: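 The screen exposed genetically defined yeast (cln2 rad14) to test compounds and scored growth inhibition relative to vehicle-treated controls.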
Assay [5] is described as follows: NCI Yeast Anticancer Drug Screen. Data for the bub3 strain (AID 167). To be noted: S. cerevisiae bub3 mutant strain, hits give high values. The method in brief:
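Readout: yeast growth inhibition, expressed relative to vehicle-only wells. The test organism is a mutant strain from a panel with lesions in DNA repair or checkpoint genes.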

A short description of assay [6]: NCI Yeast Anticancer Drug Screen. Data for the mlh1 rad18 strain (AID 175). The conditions noted are these: S. cerevisiae mlh1 rad18 strain growth inhibition, hits give high values. In a few lines:
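Compound-treated yeast growth, normalised to vehicle controls. Strain bears defined DNA repair mutations.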

Where [7] appears, read: at 5.0 µM (retest, dose inferred, filed as 0.5).
[8] abbreviates: at 50.0 µM (retest, dose inferred, filed as 5.0).

The structures appear in SMILES notation. About 79,000 compounds went through this panel and 15% of them were active in at least one assay; those are over-represented in the sample as a whole. Values without a mark were called inactive. Activity calls are given as the source filed them. Cut-off read from the data, not from the text of the source: active = growth inhibition above about 70%; inactive = the rest.

Regarding `CC1(C)C(=O)C(C(Cl)(Cl)Cl)=C(Cl)C(=O)C1(Cl)Cl`, the growth inhibition in assay [1] (setting [7]) is 64%; in assay [1] (setting [8]), 97% (active); in assay [1] (at 50.0 µM) it was 52.5%; in assay [2] (setting [7]) it was 27%; in assay [2] (setting [8]), 96% (active); in assay [2] (at 50.0 µM) it was 42.1%. The growth inhibition was 38% in assay [3] (setting [7]); 93% (active) in assay [3] (setting [8]); 64.9% in assay [3] (at 50.0 µM); 49% in assay [4] (setting [7]); 89% (active) in assay [4] (setting [8]); 48.8% in assay [4] (at 50.0 µM). In addition, the growth inhibition is 56% in assay [5] (setting [7]); 96% (active) in assay [5] (setting [8]); 51.1% in assay [5] (at 50.0 µM); 42% in assay [6] (setting [7]); 97% (active) in assay [6] (setting [8]); 67.5% in assay [6] (at 50.0 µM).

Turning to `CCCc1nc2c(nc1C)C(=O)C=CC2=O`, the growth inhibition was -101% in assay [1] (setting [7]); 96% (active) in assay [1] (setting [8]); 96.5% (active) in assay [1] (at 50.0 µM); -37% in assay [2] (setting [7]); 99% (active) in assay [2] (setting [8]); 97.5% (active) in assay [2] (at 50.0 µM). Besides, the growth inhibition in assay [3] (setting [7]) is -46%; in assay [3] (setting [8]), 95% (active); in assay [3] (at 50.0 µM), 81.6% (active); in assay [4] (setting [7]), -44%; in assay [4] (setting [8]), 97% (active); in assay [4] (at 50.0 µM), 86.5% (active). The growth inhibition in assay [5] (setting [7]) is -53%; in assay [5] (setting [8]), 96% (active); in assay [5] (at 50.0 µM) it was 97.1% (active); in assay [6] (setting [7]), -80%; in assay [6] (setting [8]), 96% (active); in assay [6] (at 50.0 µM) it was 98.3% (active).

With `O=S1(=O)C(Br)=Cc2ccccc21`, the growth inhibition in assay [1] (setting [7]) was 16%; in assay [1] (setting [8]), 99% (active); in assay [1] (at 50.0 µM), 99.3% (active); in assay [2] (setting [7]), -6%; in assay [2] (setting [8]), 99% (active); in assay [2] (at 50.0 µM) it was 99.3% (active). In addition, the growth inhibition in assay [3] (setting [7]) is 25%; in assay [3] (setting [8]) it was 99% (active); in assay [3] (at 50.0 µM) it was 98.7% (active); in assay [4] (setting [7]), 17%; in assay [4] (setting [8]) it was 99% (active); in assay [4] (at 50.0 µM), 97.7% (active). Moreover, the growth inhibition in assay [5] (setting [7]) was 13%; in assay [5] (setting [8]), 99% (active); in assay [5] (at 50.0 µM) it was 99.4% (active); in assay [6] (setting [7]) it was 23%; in assay [6] (setting [8]), 99% (active); in assay [6] (at 50.0 µM), 98.7% (active).

For `O=C(NN=C1CCCCC1)c1ccc([N+](=O)[O-])cc1`, the growth inhibition is -1% in assay [1] (setting [7]); -7% in assay [1] (setting [8]); -0.5% in assay [1] (at 50.0 µM); -17% in assay [2] (setting [7]); -11% in assay [2] (setting [8]); 0.2% in assay [2] (at 50.0 µM). Also, the growth inhibition in assay [3] (setting [7]) was 13%; in assay [3] (setting [8]) it was 9%; in assay [3] (at 50.0 µM), 10.6%; in assay [4] (setting [7]) it was -1%; in assay [4] (setting [8]), 10%; in assay [4] (at 50.0 µM), 37.5%. Besides, the growth inhibition was 19% in assay [5] (setting [7]); 24% in assay [5] (setting [8]); -2.95% in assay [5] (at 50.0 µM); 4% in assay [6] (setting [7]); 7% in assay [6] (setting [8]); 20.2% in assay [6] (at 50.0 µM).

As to `O=C(O)C1CC[N-]CC1.O=C(O)C1CC[N-]CC1.[Cl][Pt+2]([Cl])([Cl])[Cl]`, the growth inhibition was 30% in assay [1] (setting [7]); 90% (active) in assay [1] (setting [8]); 97.6% (active) in assay [1] (at 50.0 µM); 2% in assay [2] (setting [7]); 94% (active) in assay [2] (setting [8]); 85.2% (active) in assay [2] (at 50.0 µM). Moreover, the growth inhibition was 38% in assay [3] (setting [7]); 94% (active) in assay [3] (setting [8]); 94.1% (active) in assay [3] (at 50.0 µM); 0% in assay [4] (setting [7]); 97% (active) in assay [4] (setting [8]); 81.7% (active) in assay [4] (at 50.0 µM). For the same compound, the growth inhibition in assay [5] (setting [7]) was 17%; in assay [5] (setting [8]), 93% (active); in assay [5] (at 50.0 µM), 90.2% (active); in assay [6] (setting [7]), 25%; in assay [6] (setting [8]) it was 94% (active); in assay [6] (at 50.0 µM) it was 88.8% (active).

As to `O=S(=O)(Nc1ccccc1-c1ccc(Cl)cc1)c1ccccc1`, the growth inhibition was -6% in assay [1] (setting [7]); 14% in assay [1] (setting [8]); 98.9% (active) in assay [1] (at 50.0 µM); -8% in assay [2] (setting [7]); 8% in assay [2] (setting [8]); 52.9% in assay [2] (at 50.0 µM). In addition, the growth inhibition is -7% in assay [3] (setting [7]); -56% in assay [3] (setting [8]); 97.5% (active) in assay [3] (at 50.0 µM); -12% in assay [4] (setting [7]); 95% (active) in assay [4] (setting [8]); 98% (active) in assay [4] (at 50.0 µM). The growth inhibition in assay [5] (setting [7]) was 2%; in assay [5] (setting [8]), 91% (active); in assay [5] (at 50.0 µM), 54.9%; in assay [6] (setting [7]), -8%; in assay [6] (setting [8]), 57%; in assay [6] (at 50.0 µM), 73.7% (active).

With `CSc1cc(N)nc(N)n1`, the growth inhibition in assay [1] (setting [7]) is 3%; in assay [1] (setting [8]), -4%; in assay [1] (at 50.0 µM) it was 73% (active); in assay [2] (setting [7]), 3%; in assay [2] (setting [8]) it was 2%; in assay [2] (at 50.0 µM) it was 79.3% (active). Moreover, the growth inhibition is 4% in assay [3] (setting [7]); 14% in assay [3] (setting [8]); 80.3% (active) in assay [3] (at 50.0 µM); 1% in assay [4] (setting [7]); 3% in assay [4] (setting [8]); 83.2% (active) in assay [4] (at 50.0 µM). Moreover, the growth inhibition is 1% in assay [5] (setting [7]); -3% in assay [5] (setting [8]); 38.9% in assay [5] (at 50.0 µM); 2% in assay [6] (setting [7]); -6% in assay [6] (setting [8]); 93.4% (active) in assay [6] (at 50.0 µM).

Turning to `O=C(OC1C2CCC2C2CC21)c1ccc([N+](=O)[O-])cc1[N+](=O)[O-]` (configuration not stated), the growth inhibition is 26% in assay [1] (setting [7]); 95% (active) in assay [1] (setting [8]); 36% in assay [1] (at 50.0 µM); 14% in assay [2] (setting [7]); 99% (active) in assay [2] (setting [8]); 37.5% in assay [2] (at 50.0 µM). Besides, the growth inhibition was 24% in assay [3] (setting [7]); 98% (active) in assay [3] (setting [8]); 59.1% in assay [3] (at 50.0 µM); 6% in assay [4] (setting [7]); 99% (active) in assay [4] (setting [8]); 39.5% in assay [4] (at 50.0 µM). Besides, the growth inhibition is -5% in assay [5] (setting [7]); 93% (active) in assay [5] (setting [8]); 37.2% in assay [5] (at 50.0 µM); 25% in assay [6] (setting [7]); 98% (active) in assay [6] (setting [8]); 62.9% in assay [6] (at 50.0 µM).

In the case of `C1=NC(N(Cc2ccccc2)Cc2ccccc2)N(Cc2ccccc2)N1` (configuration not stated), the growth inhibition in assay [1] (setting [7]) is 26%; in assay [1] (setting [8]), 95% (active); in assay [1] (at 50.0 µM) it was 92.4% (active); in assay [2] (setting [7]), -1%; in assay [2] (setting [8]), 95% (active); in assay [2] (at 50.0 µM), 93.6% (active). Besides, the growth inhibition was 14% in assay [3] (setting [7]); 94% (active) in assay [3] (setting [8]); 92.1% (active) in assay [3] (at 50.0 µM); -1% in assay [4] (setting [7]); 95% (active) in assay [4] (setting [8]); 89.8% (active) in assay [4] (at 50.0 µM). Further, the growth inhibition in assay [5] (setting [7]) is -14%; in assay [5] (setting [8]), 96% (active); in assay [5] (at 50.0 µM), 92.2% (active); in assay [6] (setting [7]), -19%; in assay [6] (setting [8]), 96% (active); in assay [6] (at 50.0 µM), 88.8% (active).

Values taken from PubChem BioAssay (NCI).
